# Data from PubChem BioAssay (EPA / NIEHS).
# Results filed as inconclusive are left out. The source made the active and inactive calls. The calls were made as follows: active = hit-call score of the fitted dose curve at least 0.9, where 1 is the maximum; inconclusive = response in the unintended direction; inactive = score below 0.9.
# Assay: CCTE_Mundy_HCI_iCellGluta_NOG_NeuriteCount: CCTE's Neurite Outgrowth Assay in iCellGluta cells for Neurite Count, Mundy Lab (AID 2284342);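 also: chemical exposure about 48 hours starting 2 hours after plating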
# Method: CCTE_Mundy_HCI_iCellGluta_NOG is a multiplexed, cell-based-readout assay that uses iCell GlutaNeurons from FUJIFILM Cellular Dynamics, Inc. (FCDI), human glutamatergic enriched neurons derived from induced pluripotent stem (iPS) cells, with measurements taken at 50.33 hours after chemical dosing in a microplate: 96-well plate.CCTE_Mundy_HCI_iCellGluta_NOG_NeuriteCount is one of four components of the CCTE_Mundy_HCI_iCellGluta_NOG assay. It measures neurite outgrowth related to number of neurites using High Content Imaging of fluorescently labelled markers.Data from the assay component CCTE_Mundy_HCI_iCellGluta_NOG_NeuriteCount was analyzed at the endpoint CCTE_Mundy_HCI_iCellGluta_NOG_NeuriteCount in the positive analysis fitting direction relative to DMSO as the negative control and baseline of activity. Using a type of morphology reporter, loss-of-signal activity can be used to understand developmental effects.
# Exposure starts 2 hours post-plating by adding 10 ul of the working solution to 90 ul of media in the wells for a 1/10 dilution. Forty-eight hours after chemical treatment cells are fixed by direct addition of 100 ul of warm (37C) Dulbecco's phosphate buffered saline (DPBS) fixative solution containing 8% paraformaldehyde, 8% sucrose, and 0.1% of 3 mg/ml Hoechst 33342 into each well. Primary antibodies are prepared by dilution in Immunocytochemical Staining Buffer (ISB), 10X Dulbecco's PBS, 0.1% Saponin, 5% Bovine Serum Albumin, 0.5% NaN3 (Sodium Azide) and betaIII-tubulin (rabbit anti-betaIII-tubulin, 1:800) followed by Alexa Fluor-488 secondary (1:500) to label neuronal cell bodies and neurites. A Cellomics ArrayScan VTi HCS Reader is used for automated image acquisition and analysis of neurite outgrowth.
row,SMILES,outcome
1,O=C(O)C(F)(F)C(F)(F)C(F)(F)OC(F)(F)F,inactive
2,OCCCCC(F)(F)C(F)(F)C(F)(F)C(F)(F)F,inactive
3,OCCCC(F)(F)C(F)(F)C(F)(F)C(F)(F)C(F)(F)C(F)(F)C(F)(F)C(F)(F)F,inactive
4,O=C(O)CCC(F)(F)C(F)(F)C(F)(F)C(F)(F)C(F)(F)C(F)(F)C(F)(F)F,inactive
5,O=C(F)C1(F)C(F)(F)C(F)(F)C(F)(F)C(F)(F)C1(F)F,inactive
6,NC(=O)C(F)(F)C(F)(F)C(F)(F)C(F)(F)C(N)=O,inactive
7,O=C(O)CCC(F)(F)C(F)(F)C(F)(F)F,inactive
8,O=S(=O)(O)CCC(F)(F)C(F)(F)C(F)(F)C(F)(F)C(F)(F)C(F)(F)C(F)(F)C(F)(F)F,inactive
9,O=C(O)C(F)(F)C(F)(F)C(F)(F)OC(F)(C(F)(F)F)C(F)(F)F,inactive
10,NC(=O)C(F)(F)C(F)(F)C(F)(F)C(F)(F)C(F)(F)C(F)(F)C(F)(F)F,inactive
11,CCN(CCO)S(=O)(=O)C(F)(F)C(F)(F)C(F)(F)C(F)(F)C(F)(F)C(F)(F)C(F)(F)C(F)(F)F,inactive
12,NC(O)(C(F)(F)F)C(F)(F)F,inactive
13,C=CC(=O)OCC(F)(F)C(F)(F)C(F)(F)COC(=O)C=C,inactive
